USP28 block – inhibitors of human USP28 deubiquitinase. Q96RU2. purified USP28, Ub-rhodamine cleavage fluorescence, 30 min. inhibition, % at 25 µM. actives 3% (n = 47,000)
USP30 block – inhibitors of human USP30 deubiquitinase; actives 5.3% (n = 47,000); purified USP30, Ub-rhodamine cleavage fluorescence; inhibition, % at 25 µM
USP17 block – blocks human USP17 ubiquitin-rhodamine cleavage; actives 6.5% (n = 47,000); AID 1645855; A8MUK1; inhibition, % at 50 µM; purified USP17, Ub-rhodamine cleavage fluorescence, 3 h
Target sequence (A8MUK1 whole entry, looked up): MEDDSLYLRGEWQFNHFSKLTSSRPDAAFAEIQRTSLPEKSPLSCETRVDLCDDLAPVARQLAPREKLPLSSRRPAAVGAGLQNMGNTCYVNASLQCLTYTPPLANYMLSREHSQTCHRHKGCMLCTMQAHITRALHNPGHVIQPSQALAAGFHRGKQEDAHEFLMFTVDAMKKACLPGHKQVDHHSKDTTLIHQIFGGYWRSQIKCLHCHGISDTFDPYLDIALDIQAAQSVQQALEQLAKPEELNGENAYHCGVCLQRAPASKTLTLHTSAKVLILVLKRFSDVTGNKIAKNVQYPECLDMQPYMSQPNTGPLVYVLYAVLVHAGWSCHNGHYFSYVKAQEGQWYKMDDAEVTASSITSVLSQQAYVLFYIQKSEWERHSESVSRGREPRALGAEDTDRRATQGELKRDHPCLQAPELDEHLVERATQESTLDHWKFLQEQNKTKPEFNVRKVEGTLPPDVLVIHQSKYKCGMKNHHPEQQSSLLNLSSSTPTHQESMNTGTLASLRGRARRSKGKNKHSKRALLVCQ
USP8 block – human USP8 deubiquitinase inhibition; P40818; purified USP8, Ub-rhodamine cleavage fluorescence, 30 min; inhibition, % at 20 µM; actives 4.2% (n = 47,000)
Numbers stand for hits; - = inactive; . = no result given. Shown are actives, neighbours in structure and some others; about 13% of the full set was active somewhere. No stated cut-off is given here; in the data, active means inhibition above about 30%; inactive means the rest.

SMILES | USP28 block | USP30 block | USP17 block | USP8 block
O=C(Nc1ccc(S(=O)(=O)N2CCOCC2)cc1)c1ccc(COc2ccc(Cl)cc2)cc1 | - | - | - | -
COc1ccc([N+](=O)[O-])cc1NC(=O)COC(=O)C1CCCN1S(=O)(=O)c1ccc(Cl)cc1 (stereo unspecified) | - | 35 | - | -
CNC(=O)Cc1ccc(NC(=O)/C=C/c2cn(-c3ccccc3)nc2-c2ccc(F)cc2)cc1 | - | - | - | 34
Cc1ccc(-c2noc(-c3c(O)c4cnn(-c5ccccc5)c4[nH]c3=O)n2)cc1 | - | - | - | -
O=C(Nc1ccccc1)c1csc(-c2ccc3c(c2)CCO3)n1 | - | - | - | -
CCc1nnc(-c2cc(S(=O)(=O)Nc3cccc(F)c3)c[nH]2)o1 | - | - | . | -
Cc1nnc(-c2nnc(NCCC(C)C)c3ccccc23)o1 | - | - | - | -
NC(=O)N1CCCCCC1C1CCN(c2ncnc3ccsc23)CC1 (stereo unspecified) | - | 32 | - | -
COC1=C(C)C(C)(O)c2[nH]c3ccccc3c2C1=O (stereo unspecified) | - | - | 41.6 | -
CCc1ccccc1NC(=O)CSc1nnc(-c2ccccn2)n1-c1ccc(C)cc1 | - | 35 | - | -
O=C(Cn1cnc(-c2noc(-c3ccccc3)n2)c1)Nc1ccccc1 | . | . | - | 90
CCc1ccccc1N1CC(c2nnc(NC(=O)CCc3ccccc3)s2)CC1=O (stereo unspecified) | - | - | 30 | -
CCOC(=O)c1cnn(-c2nc3ccccc3s2)c1N=CN(C)C | 69 | 97 | 70 | -
CC(C)Cc1nc2sc3c(SCC(=O)NC(c4ccccc4)c4ccccc4)ncnc3c2c2c1CCC2 | - | - | - | -
CN1[C@@H](CCC(=O)N2CCN(c3ccccn3)CC2)CNC(=O)[C@@H]2[C@H]1CCN2CC(C)(C)C | - | - | - | -
CCc1ccc(NC(=O)Cn2c(=O)n(C)c(=O)c3nscc32)cc1 | - | - | 38.9 | -
O=C(Cc1ccc(F)cc1)NCC(c1cccc2ccccc12)N1CCOCC1 (stereo unspecified) | - | - | - | -
O=C(/C=C/c1cn(-c2ccccc2)nc1-c1cc2ccccc2o1)NCc1ccccc1F | - | - | - | -
COC(=O)c1ccc(Cn2nnc3c(=O)[nH]c(C4CCCN(S(=O)(=O)c5ccc(C)cc5)C4)nc32)cc1 (stereo unspecified) | 32.3 | 36.0 | - | -
CNc1ncc(C(=O)c2ccc(Br)cc2)s1 | - | 39 | 47 | -
Cn1cc(CC(=O)NCCN2CCOCC2)c2cccnc21 | - | - | - | -
Cc1nc2ccc(NC(=O)/C=C/c3cn(-c4ccccc4)nc3-c3cccnc3)cc2s1 | - | - | - | 38
COc1ccc(C)cc1NC(=O)C(OC(=O)c1cc(S(=O)(=O)N2CCOCC2)ccc1C)c1ccccc1 (stereo unspecified) | - | - | - | -
CN1[C@@H](CCC(=O)N2CCN(c3ccccn3)CC2)CNC(=O)[C@@H]2[C@H]1CCN2Cc1ccc(O)cc1 | 56 | 46 | - | 73
COC(=O)c1ccc2c(=O)n(CCCCCC(=O)NCc3cccc(Cl)c3)c(=O)[nH]c2c1 | - | 62 | 31 | 65
SMILES | USP28 block | USP30 block | USP17 block | USP8 block
Cc1cc(Nc2cccc(C(=O)Nc3ccccc3)c2)n2nc(-c3cccnc3)nc2n1 | - | - | - | -
O=C(COC(=O)C1CCCN1S(=O)(=O)c1ccc(Cl)cc1)Nc1ccc2c(c1)OCO2 (stereo unspecified) | - | 33 | - | -
Cc1cc(C)c(S(=O)(=O)N2CC(c3ccccc3)CC2=O)c(C)c1 (stereo unspecified) | - | - | - | -
Fc1ccc(Nc2ncnc3c(-c4ccccc4)noc23)cc1 | - | 46 | 44 | -
O=C(Nc1ccccc1)N1CCCN(Cc2c(F)cccc2Cl)CC1 | - | - | - | -
CCc1nnc(-c2cn(CC(=O)N3CCc4ccccc43)c3ccccc23)o1 | - | - | - | -
COc1nc2ccc(C)cc2cc1-c1noc(-c2cccnc2)n1 | - | - | - | -
COc1ccc2c(=O)[nH]c(C3CCN(C(=O)C4CCOCC4)CC3)cc2c1 | - | - | - | -
CC1CCCN(S(=O)(=O)c2ccc(-n3cnc(C(=O)NC4CC4)c3)nc2)C1 (stereo unspecified) | - | 32 | 45 | -
Cc1nc(SCC(=O)Nc2cc(Cl)ccc2C)c2oc3ccccc3c2n1 | - | 53 | - | 32
COc1cccc(-n2cc(-c3nc(-c4cccnc4)no3)c3ccccc3c2=O)c1 | - | 31 | - | -
Cn1ccnc1CN1CCC([C@@H]2OC(C)(C)C3CC2[C@](C)(O)[C@@H](O)C3)CC1 (stereo partly specified) | - | 32.4 | . | -
CC(Sc1nnc(-c2ccncc2)o1)C(=O)NCCc1ccc(Cl)cc1 (stereo unspecified) | - | - | - | -
COC(=O)c1sccc1NC(=O)COc1ccsc1C(=O)OC | - | - | 51 | -
Cc1ccc(C)c(NC(=O)C(NCc2ccc3c(c2)OCO3)c2ccccc2)c1 (stereo unspecified) | - | - | - | -
O=C(NC(Cc1ccccc1)c1nc2ccccc2[nH]1)c1ccccn1 (stereo unspecified) | 57 | - | - | -
CCc1nnc(-c2cc(S(=O)(=O)Nc3cccc(C)c3C)c[nH]2)o1 | - | - | - | -
CCc1c(C)nc2ncnn2c1Sc1ccccc1NC(=O)c1ccccc1OC | - | - | - | -
Cc1ccc(Cn2cc(C(=O)Nc3ccccc3C(N)=O)ccc2=O)cc1 | - | - | - | 54
O=C(Nc1cccc2cnccc12)N1CCCCCC1 | - | - | 34 | -
CC(=O)Nc1ccc(C(=O)NCc2ccccc2F)c(N2CCCCC2)c1 | 37 | - | - | -
O=C1N(Cc2cccc([N+](=O)[O-])c2)c2ccccc2S(=O)(=O)N1c1ccccc1 | - | - | - | -
Cc1ccc2oc(SCC(=O)Nc3ccc4c(c3)OCO4)nc2n1 | - | - | - | -
COc1ccc(NCc2nnc(SCC(=O)Nc3cccc4ccccc34)n2C)cc1 | - | - | - | 45.2
COc1cccc(N2CCN(C(=O)C3CCN(c4nc(NC(C)=O)ns4)CC3)CC2)c1 | - | - | 69.4 | -
SMILES | USP28 block | USP30 block | USP17 block | USP8 block
COc1cccc(NC(=O)N2CCCCCC2c2ccc(C)s2)c1 (stereo unspecified) | - | - | - | -
Nc1c(-c2nc(-c3ccccc3Cl)no2)nnn1-c1ccc(Cl)cc1 | - | 39.7 | 43.3 | 94.3
CC1(C)C(=O)Nc2ccc(S(=O)(=O)Nc3ccccc3)cc21 | - | - | - | -
Cc1ccc(S(=O)(=O)N2CCOCC2)cc1C(=O)NCCc1ccc(S(N)(=O)=O)cc1 | - | - | - | -
O=C(Cn1cc(C(=O)C2CCCCC2)c2ccccc21)Nc1ccccc1C(F)(F)F | - | - | - | -
CC(C)c1cc(C2CCCN2C(=O)Nc2ccc(F)cc2F)no1 (stereo unspecified) | - | - | . | -
Fc1ccc(-c2nsc3c(N4CCCC4)ncnc23)cc1 | - | - | 32 | -
O=C(Nc1ccc(N2CCCCC2)cc1)C1CCN(S(=O)(=O)c2ccc3c(c2)OCCCO3)CC1 | - | - | - | -
O=C(NCC(=O)N1CCc2[nH]c3ccccc3c2C1)c1ccc(F)cc1 | - | - | - | -
O=c1cc(-c2ccc(O)c(O)c2)oc2cc(O[C@@H]3O[C@H](CO)[C@@H](O)[C@H](O)[C@H]3O)cc(O)c12 | 89.6 | 91.5 | 83.6 | -
Cc1ccccc1NC(=O)c1ccc(N2CCCCC2)nn1 | - | 70 | 47 | -
Cc1nn(-c2ccccc2)c(Cl)c1C(=O)NCCNc1ncnc2sc3c(c12)CCCC3 | - | - | - | -
Cc1nc2ccccc2c2oc(C(=O)Nc3ccc4c(c3)OCCO4)cc12 | - | - | - | 52
